About 83,000 compounds went through this panel and 20% of them were active in at least one assay; those are over-represented in the sample as a whole.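 Values shown are percent growth following 48 h exposure of cells in 96-well plates to a single concentration of compound; below 10 was considered active.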 Values without a mark were called inactive. Active and inactive are the calls of the source.
Key:
Assay in all cases: NCI-60 one-dose screen, 48 h (100 = growth as untreated, 0 = no growth, -100 = all killed)
Settings in all cases: 10 µM unless noted
[1] = system: SR leukemia
[2] = system: OVCAR-8 ovarian
[3] = system: OVCAR-5 ovarian
[4] = system: OVCAR-4 ovarian
[5] = system: SK-OV-3 ovarian
[6] = system: IGROV1 ovarian
[7] = system: OVCAR-3 ovarian
[8] = system: HS 578T breast
[9] = system: NCI/ADR-RES ovarian

Row | SMILES | growth [1] | growth [2] | growth [3] | growth [4] | growth [5] | growth [6] | growth [7] | growth [8] | growth [9]
1 | CC(C)C1C2=C(NCCN1C(=O)c1ccncc1)C(C)(C)N(Cc1ccccc1)C2=O (configuration not stated) | 89.4% | 108% | 107% | 111% | 98.9% | 101% | 102% | 109% | 99.4%
2 | CNC(=O)c1cc(Oc2ccc3c(c2)sc2nc(-c4ccc(NC(=O)[C@@H](NC(=O)OC)C(C)C)cc4)cn23)ccn1 | 66.1% | 34.9% | 117% | 66.4% | 98% | 82.2% | 63.3% | 81.6% | 65.1%
3 | N#Cc1c(-c2ccccc2)cc(-c2ccccc2)n(CCCCC(=O)NO)c1=O | 7.41% (active) | 15.6% | 13.6% | 34% | – | – | 20.5% | 27.4% | -16.2% (active)
4 | COc1cc(Cc2cc(OC)c(O)c(OC)c2)cc(OC)c1O | 28% | 100% | 112% | 107% | 98.3% | 91.6% | 96.2% | 92.3% | 52.8%
5 | COc1ccc(Oc2ccc(/C=C/C(=O)c3ccc(OC)c(OC)c3)cc2)cc1 | 50.9% | 73.8% | 112% | 62.8% | 97.3% | 85.5% | 86.7% | 88.2% | 83.4%
6 | O=C(C1=Cc2cc3ccccc3n2Cc2cnnn21)c1ccc(F)cc1 | 87.6% | 99.4% | 115% | 95% | 94.6% | 90% | 104% | 90.8% | 101%
7 | N#Cc1c(-c2ccc(Cl)cc2)nc(NN=Cc2ccc[nH]2)nc1N1CCOCC1 | 31.2% | 85.1% | 99.6% | 72.6% | 84.7% | 67.9% | – | 95% | 84.5%
8 | CCOC(=O)C(CCN(C)C)c1ccccc1 (configuration not stated) | 97.8% | 111% | 88.7% | 100% | 104% | 104% | 96.4% | 98% | 103%
9 | C/C(Cc1ccc(Cl)cc1)=C(\c1ccc(OCCN2CCCCCC2)cc1)c1ccc(OC(=O)c2ccccc2)cc1 | -14.3% (active) | 34.5% | 68.7% | 36.6% | 86.9% | – | 59.1% | 56% | 47%
10 | COc1ccc(/C=C(/C(=O)N2CCNCC2)c2cc(OC)c(OC)c(OC)c2)cc1O | 3.13% (active) | 52.1% | 86.3% | 78.7% | 10.1% | 60.2% | 10.5% | 26.7% | 105%
11 | CCN1C(=O)N(CC)C2C1NN=c1s/c(=C\c3ccc(OC)cc3)c(=O)n12 (configuration not stated) | 12.1% | – | 29.4% | 46.3% | 40.5% | 19.6% | -16.5% (active) | 21.6% | 0.931% (active)
12 | CCOc1ncc([N+](=O)[O-])c(OCC)n1 | 93.7% | 105% | 101% | 113% | – | 107% | 124% | 121% | 99.5%
13 | Cc1c(C(C)(C)O)cn2ncnc(Oc3ccc(NC(=O)Nc4ccc(Cl)c(C(F)(F)F)c4)c(F)c3)c12 | 8.9% (active) | 70.7% | 134% | 37.5% | 95.6% | 57.3% | 47.6% | 80.9% | 68%
14 | O=C1c2cccnc2C(=O)c2c1c(C(=O)OCCc1ccccn1)c1ccccn21 | -10.9% (active) | -14% (active) | 9.08% (active) | 4.6% (active) | – | – | -16.1% (active) | -28.6% (active) | -26.4% (active)
15 | COc1ccc(C/C(C)=C(\c2ccc(Cl)cc2)c2ccc(OCCN3CCCC3)cc2)cc1 | -14.2% (active) | 91.1% | 68.9% | 97.7% | 101% | 69% | 93.1% | 70.4% | 87.8%
16 | COC1C(O)CC(OC2CC(OC3CC(O[C@@H]4C(=O)c5c(cc6cc(OC7CC(OC8CC(O)C(O)C(C)O8)C(O)C(C)O7)c(C)c(O)c6c5O)CC4[C@H](OC)C(=O)C(C)=O)OC(C)C3O)OC(C)C2O)OC1C (some centres not stated) | -5.46% (active) | 4.01% (active) | – | 10.7% | 17.4% | 13.6% | 6.3% (active) | 10.8% | 18.8%
17 | CCNC(=O)N1CCc2c(Br)c3c(c(OC)c2C1Cc1ccc(OC)cc1)OCO3 (configuration not stated) | 33.1% | 49.8% | 74.4% | 54.3% | 27.6% | 35.7% | 7.18% (active) | 16.9% | 4.18% (active)
18 | CCN(CC)c1ccc(-c2cc(-c3cc(OC)c(OC)c(OC)c3)nc(N3CCC(O)CC3)c2C#N)cc1 | 12% | 10.6% | 2.43% (active) | 40.5% | -5.1% (active) | 2.12% (active) | -58.6% (active) | -13.8% (active) | 5.08% (active)
19 | CC(O)Cc1c[nH]c(=O)[nH]c1=O (configuration not stated) | 93.8% | 92% | 109% | 115% | 29.3% | 116% | 99% | 103% | 104%
